This excerpt belongs to a sample that is enriched for hits.
Dicer inh = inhibitors of Dicer pre-microRNA processing, primary screen, biochemical, cat-ELCCA, chemiluminescence | Endoribonuclease Dicer (Homo sapiens), Q9UPY3 | cat-ELCCA pre-miR-21 Dicer processing; stronger effect = higher value | z-score at 25 µM | 47,000 compounds, 6% hits; in the data active means z-score above about 3, passing the limit was not always enough;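 further: plate controls were vehicle for no effect and no enzyme for full effect; higher signal means more uncleaved substrate so more Dicer inhibition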
Target sequence (Q9UPY3 whole entry, looked up): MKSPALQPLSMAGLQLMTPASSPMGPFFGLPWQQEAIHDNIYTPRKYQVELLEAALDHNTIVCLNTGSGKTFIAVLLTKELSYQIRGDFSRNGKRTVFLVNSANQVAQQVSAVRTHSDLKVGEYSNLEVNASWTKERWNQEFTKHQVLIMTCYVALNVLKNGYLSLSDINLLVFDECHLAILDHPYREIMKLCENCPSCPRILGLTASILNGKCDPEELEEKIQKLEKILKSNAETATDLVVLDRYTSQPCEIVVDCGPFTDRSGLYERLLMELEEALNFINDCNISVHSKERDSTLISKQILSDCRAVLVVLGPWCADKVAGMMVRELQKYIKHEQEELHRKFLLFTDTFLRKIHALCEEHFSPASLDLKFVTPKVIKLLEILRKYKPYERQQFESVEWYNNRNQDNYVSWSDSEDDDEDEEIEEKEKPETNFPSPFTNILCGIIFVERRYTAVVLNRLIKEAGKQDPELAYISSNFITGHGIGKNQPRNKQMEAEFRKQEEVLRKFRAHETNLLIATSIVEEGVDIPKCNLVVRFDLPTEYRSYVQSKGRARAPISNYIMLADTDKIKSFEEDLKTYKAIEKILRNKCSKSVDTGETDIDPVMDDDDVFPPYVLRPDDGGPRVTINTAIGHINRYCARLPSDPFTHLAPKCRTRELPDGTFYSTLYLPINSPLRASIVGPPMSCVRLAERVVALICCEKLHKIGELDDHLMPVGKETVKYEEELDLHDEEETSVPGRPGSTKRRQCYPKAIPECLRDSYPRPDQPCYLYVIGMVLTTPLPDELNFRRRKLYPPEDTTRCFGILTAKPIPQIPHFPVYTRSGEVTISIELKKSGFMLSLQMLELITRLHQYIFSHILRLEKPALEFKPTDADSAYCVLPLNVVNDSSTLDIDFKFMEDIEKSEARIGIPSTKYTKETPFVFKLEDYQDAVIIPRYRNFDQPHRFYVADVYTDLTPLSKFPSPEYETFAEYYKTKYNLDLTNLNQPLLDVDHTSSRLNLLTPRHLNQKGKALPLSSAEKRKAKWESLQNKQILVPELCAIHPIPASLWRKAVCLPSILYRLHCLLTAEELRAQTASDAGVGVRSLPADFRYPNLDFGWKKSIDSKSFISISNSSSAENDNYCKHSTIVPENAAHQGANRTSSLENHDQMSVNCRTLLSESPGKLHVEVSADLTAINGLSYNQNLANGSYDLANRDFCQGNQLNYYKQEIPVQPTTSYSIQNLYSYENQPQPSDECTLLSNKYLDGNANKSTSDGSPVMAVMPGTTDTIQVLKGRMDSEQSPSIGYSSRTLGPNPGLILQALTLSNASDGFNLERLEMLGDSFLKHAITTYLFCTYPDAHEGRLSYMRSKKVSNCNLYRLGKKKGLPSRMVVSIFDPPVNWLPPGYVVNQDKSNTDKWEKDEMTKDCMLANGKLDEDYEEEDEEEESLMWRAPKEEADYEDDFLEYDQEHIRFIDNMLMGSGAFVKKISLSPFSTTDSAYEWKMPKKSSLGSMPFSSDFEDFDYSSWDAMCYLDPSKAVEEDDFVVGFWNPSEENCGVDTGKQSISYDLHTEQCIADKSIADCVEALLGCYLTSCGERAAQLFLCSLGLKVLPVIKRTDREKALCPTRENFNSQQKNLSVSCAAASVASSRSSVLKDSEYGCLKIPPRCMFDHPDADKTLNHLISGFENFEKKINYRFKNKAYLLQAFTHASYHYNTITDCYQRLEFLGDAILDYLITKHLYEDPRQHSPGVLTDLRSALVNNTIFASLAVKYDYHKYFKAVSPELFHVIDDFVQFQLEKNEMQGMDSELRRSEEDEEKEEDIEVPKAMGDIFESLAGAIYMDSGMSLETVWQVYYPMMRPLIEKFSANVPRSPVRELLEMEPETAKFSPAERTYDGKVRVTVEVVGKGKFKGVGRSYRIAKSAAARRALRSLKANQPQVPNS
* hit, by the source's call; ! = a repeat was not active.

SMILES	Dicer inh
O=c1c2ccccc2nc(/C=C/c2ccccc2)n1-c1cccc(O)c1	3.1*
CCc1ccccc1-n1c(=S)[nH]c2ccccc2c1=O	-0.47
C=CCC1(CC=C)C(=O)N(C)C(=O)N(C)C1=O	-0.12
CN1CCc2cc(O)cc3c2[C@H]1Cc1ccc(O)c(O)c1-3	-0.43
CN(C)C(=O)Oc1c(-c2ccccc2)cn(Cc2ccccc2)c(=O)c1-c1ccccc1	-0.96
Cc1cccc(CNCCc2c[nH]c3ccccc23)c1	0.46
O=c1c2ccccc2nc(/C=C/c2ccco2)n1-c1cccc(O)c1	2.2
Cc1cc(N2CCNCC2)n2ncnc2n1	0.08
CC(N)[C@H](O)c1ccc(O)c(O)c1 (stereo partly specified)	4.1*
COCc1cc(OC(=O)N(C)C)nc(-c2ccc(Cl)cc2)n1	1.1
O=C1C2CCN(CC2)C1CSc1ccc(Cl)cc1 (stereo unspecified)	-0.31
CSc1nc2ccccc2c(=O)n1-c1ccc(F)cc1	-0.88
O=C1CN=C(c2ccccc2)c2oc3ccccc3c2N1	-1.2
Cc1nc2ccccc2c(=O)n1-c1ccc(Br)cc1	-0.44
NNC(=O)c1ccc(O)cc1	3.7*
CN(C)C(=O)Oc1ccc2c(=O)c(Oc3ccccc3Br)c(C(F)(F)F)oc2c1	1.6
Cc1nc2c(Br)cc(Br)cc2c(=O)n1-c1ccc(F)cc1	0.45
CC(=O)CC(c1ccccc1)c1c(OC(C)=O)c2ccccc2oc1=O (stereo unspecified)	0.38
C#CCSc1nc2ccccc2c(=O)n1-c1ccc(F)cc1	1.8
Cc1c(CCN)c2cccc3c2n1CCC3	3.5*
O=C(N1CCc2ccccc2C1)C(Cl)(Cl)Cl	0.11
COc1ccc(OC)c(/C=C/[N+](=O)[O-])c1	1.3
COc1ccc(/C=C/[N+](=O)[O-])c(OC)c1	-0.45
Cc1ccc(-n2c(=S)[nH]c3ccccc3c2=O)cc1	1.4
Fc1ccc(CCNCc2ccco2)cc1	-1
SMILES	Dicer inh
O=c1c2ccccc2nc(/C=C/c2ccc([N+](=O)[O-])o2)n1-c1ccc(Br)cc1	2.3
CC12CCC3C(CC[C@@]4(C)CC(=O)CCC34CO)C1CCC2=O (stereo partly specified)	-1.6
CSc1nc(OC(=O)N(C)C)cc(-c2ccccc2)n1	3.7*
CSc1ccc(CN2CCN(Cc3ccccc3Cl)CC2)cc1	0.04
CC/C(=C/c1ccc(OC)c(OCc2ccccc2)c1)[N+](=O)[O-]	0.66
Clc1ccccc1CN1CCN(Cc2ccc3c(c2)OCO3)CC1	3.9*
C/C(=N\O)C(C)(C)NCCc1c[nH]c2ccccc12	-0.77
O=C(NC(=O)c1ccccc1Cl)Nc1ccc2c(c1)S(=O)(=O)C=C2	-1.6
CCOc1ccccc1Oc1c(C)oc2cc(OC(=O)N(C)C)ccc2c1=O	1.3
Cc1nc2c(Br)cc(Br)cc2c(=O)n1-c1ccc(Cl)c(Cl)c1	-0.17
CCC(C)n1[nH]c(=O)c2c1NC(=O)CSC2c1ccc(OC)c(OC)c1 (stereo unspecified)	-0.79
O=C(Nc1cc(F)c(Br)cc1F)C(Cl)(Cl)Cl	-0.74
O=C1OCCN1N=Cc1ccc([N+](=O)[O-])o1	-0.7
O=C1NC(=O)C(=Cc2cccc(O)c2)C(=O)N1	-3.5
Fc1ccccc1CCNCc1ccc2c(c1)OCO2	1.5
Cc1cc(Br)ccc1-n1c(=S)[nH]c2ccccc2c1=O	-0.68
COc1ccccc1CCNCc1ccc2c(c1)OCO2	3.3*
Clc1cccc(CN2CCN(Cc3ccc4c(c3)OCO4)CC2)c1	-0.43
Cc1cc(NC(=O)C(Cl)(Cl)Cl)ccc1Br	1
N#CC1CC2CC1N(Cc1ccccc1)C2 (stereo unspecified)	-0.11
CC(C)(C)c1ccc(/C=C/[N+](=O)[O-])cc1	-3.6
COc1ccc(/C=C2\C(=O)C3CCN2CC3)c(OC)c1OC	0.35
CCc1cc2c(cc1-c1csc(N=C(N)N)n1)C(C)(C)CCC2(C)C	-2.2
O=[N+]([O-])/C=C/c1ccc(Cl)cc1Cl	3.5*
COc1ccc(CNC2CN3CCC2CC3)cc1 (stereo unspecified)	2.1
SMILES	Dicer inh
Fc1ccc(CCNCc2cccnc2)cc1	-3.2
Clc1cccc(NC2=NCCS2)c1Cl	3.6*
COc1cc(OC)c(C=C2C(=O)NC(=S)NC2=O)c(OC)c1	-3.3
COC(=O)c1ccc2c(c1)nnn2C1CCN(Cc2ccccc2)CC1	-1.5
O=C1CC(c2cccnc2)Nc2ccc3ccccc3c21 (stereo unspecified)	3.5*
O=c1oc2ccccc2c2c1C(c1ccc([N+](=O)[O-])cc1)c1c(c3ccccc3oc1=O)O2	3.7*
COc1cccc(Oc2c(C)oc3cc(OC(=O)N(C)C)ccc3c2=O)c1	-0.47
O=[N+]([O-])/C=C/c1ccc(C(F)(F)F)cc1Cl	-0.06
O=c1c2ccc(Cl)cc2[nH]c(=S)n1-c1ccc(Cl)c(Cl)c1	-1.4
CC(O)(CS(=O)(=O)c1ccc(F)cc1)C(=O)Nc1ccc(C#N)c(C(F)(F)F)c1 (stereo unspecified)	0.92
COc1cccc(CNC2CN3CCC2CC3)c1 (stereo unspecified)	-2.3
Cc1ccc(NC2=NCCS2)cc1Cl	-1.1
Clc1cccc(Cl)c1NC1=NCCS1	2.3
COc1ccc(OC(=O)N(C)C)c(CN(C)C)c1	1.1
CN(C)C(=O)Oc1nc(-c2ccc(Cl)cc2)cs1	-1.4
CN(C)c1ccc(/C=C/c2nc3ccccc3c(=O)n2-c2ccccc2)cc1	1.8
Cc1cccc(NC2=NCC(C)(C)S2)c1	-0.54
OC[C@H]1O[C@@H](Oc2c[nH]c3ccc(Br)c(Cl)c23)[C@H](O)[C@@H](O)[C@H]1O	-0.76
COc1ccc(OC)c([N+](=O)[O-])c1/C=C/[N+](=O)[O-]	1.4
Nc1ccccc1SC1CC(=O)N(c2ccc(Cl)cc2C(=O)c2ccccc2)C1=O (stereo unspecified)	-0.7
Cc1ccccc1-n1c(/C=C/c2ccc([N+](=O)[O-])o2)nc2ccccc2c1=O	5.5*
CN(C(=O)c1cccs1)c1ccc(Cl)cc1C(=O)c1ccccc1	-2.4
CC(=O)OC1CCC23COC(CC4C5CCC(OC(=O)c6ccccc6)C5(C)CCC42)[C@@]3(Br)C1 (stereo partly specified)	-0.62
O=C1CN=C(c2ccc(Cl)cc2)c2oc3ccccc3c2N1	0.52
Clc1cc(Br)ccc1NC1=NCCS1	0.58
SMILES	Dicer inh
Cc1ccc2[nH]c(=S)n(-c3ccccc3F)c(=O)c2c1	5.3*
CC(=O)OCC1=C(C(=O)[O-])N2C(=O)[C@@H](NC(=O)CCC[C@@H](N)C(=O)[O-])[C@H]2SC1.[Zn+2]	-0.64
OCC12COC3c4ccccc4C(OC1)N32 (stereo unspecified)	5.6*
Clc1cc(Cl)cc(NC2=NCCS2)c1	3.7*!
Cc1ccccc1NC1=NCC(C)(C)S1	-0.96
CS/C(=N\C(N)=N/[N+](=O)[O-])Nc1ccc(Cl)cc1	2.1
CCCC(C)C1(CC)C(=O)NC(=O)NC1=O (stereo unspecified)	3.7*
Cc1ccc(CNCCc2ccc3c(c2)OCO3)cc1	-1.6
Clc1ccc(CN2CCN(Cc3ccc4c(c3)OCO4)CC2)cc1	-1.7
CCCCCOc1ccc(C2SCC(=O)Nc3c2c(=O)[nH]n3C2CCOC(C)(C)C2)cc1 (stereo unspecified)	-1.4
CCC1(C(=O)c2ccc(F)cc2)C2c3cc(Br)ccc3OC(=O)C21C(=O)OC (stereo unspecified)	3.4*
COc1ccc2oc3c(c2c1)NC(=O)CN=C3c1ccc(F)cc1	3.3*
Cc1cc(-n2c(=S)[nH]c3ccccc3c2=O)ccc1Br	2
CC1(C)CN=C(Nc2ccccc2)S1	3*
O=c1oc2ccccc2c2c1C(c1cccc([N+](=O)[O-])c1)c1c(c3ccccc3oc1=O)O2	-0.29
O=c1c2ccccc2nc(C(F)(F)F)n1-c1ccccc1	2.8
COc1ccc(CCNCc2cccnc2)cc1	2.1
CSc1nc(-c2ccc(Cl)cc2)nn1C(=O)N(C)C	5.6
CNC(=O)O/N=C(C)/C=C/c1ccccc1	-0.58
CN(C)C(=O)Oc1nnc(SCCS(=O)(=O)c2ccc(F)cc2)n1-c1ccccc1	0
